Sampled rows, rich in hits. Any-hit rate of the full collection: about 19%.
TGFb inhibitor = inhibitors of TGF-b signaling; 1.2% of 410,000 active; Potency, µM (titrated, usually from 46.1 µM), inactives show at the highest dose activity, negative = inhibition, hits mostly inhibitors; AID 588855; HepG2 CAGA-GFP TGF-b/SMAD3 reporter, GFP fluorescence, 18 h; TGF-beta stimulated, 500 pg/mL final; further: potency means the concentration at half of the fitted maximal effect; on the % scale 0 is the no-effect control and ±100 the full control effect; nearly all actives have a fitted effect of over 65% in size
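HEPG2 CAGA-GFP reporter cells (1000/well, DMEM with 1% FBS) received compounds, then recombinant TGF-beta at 500 pg/mL final for 18 hours at 37 degrees C. Per-cell GFP summed per well was normalised to unstimulated and stimulated DMSO controls before curve fitting.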
TDP1 cell CPT = growth inhibition of DT40 Tdp1-/-;hTDP1 cells with camptothecin (screen for TDP1 inhibitors) | 12% of 420,000 active | Potency, µM (highest dose often 46.2 µM), for the others: top-dose activity change, negative = growth inhibition, hits mostly inhibitors | chicken DT40 Tdp1-/-;hTDP1 cells + 20 nM CPT, ATP luminescence, 48 h | AID 686979; further: potency means the concentration at half of the fitted maximal effect; on the % scale 0 is the no-effect control and ±100 the full control effect; nearly all actives have a fitted effect of over 55% in size
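Chicken DT40 Tdp1-/- cells stably complemented with human TDP1 were seeded at 400 cells/well in medium containing 20 nM camptothecin, exposed to pin-transferred compounds, and grown at 37 °C for at least 48 hr. Viability was read as ATP luminescence.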
TDP1 inh = blocks human tyrosyl-DNA phosphodiesterase 1; Q9NUW8; recombinant TDP1, AlphaScreen DNA substrate cleavage; Potency, µM (highest dose often 130 µM), for the others: top-dose activity change, negative = inhibition, most hits filed as inhibitors; 0.28% of 350,000 active; AID 485290; further: potency means the concentration at half of the fitted maximal effect; on the % scale 0 is the no-effect control and ±100 the full control effect; nearly all actives have a fitted effect of over 40% in size
Target sequence (Q9NUW8 whole entry, looked up): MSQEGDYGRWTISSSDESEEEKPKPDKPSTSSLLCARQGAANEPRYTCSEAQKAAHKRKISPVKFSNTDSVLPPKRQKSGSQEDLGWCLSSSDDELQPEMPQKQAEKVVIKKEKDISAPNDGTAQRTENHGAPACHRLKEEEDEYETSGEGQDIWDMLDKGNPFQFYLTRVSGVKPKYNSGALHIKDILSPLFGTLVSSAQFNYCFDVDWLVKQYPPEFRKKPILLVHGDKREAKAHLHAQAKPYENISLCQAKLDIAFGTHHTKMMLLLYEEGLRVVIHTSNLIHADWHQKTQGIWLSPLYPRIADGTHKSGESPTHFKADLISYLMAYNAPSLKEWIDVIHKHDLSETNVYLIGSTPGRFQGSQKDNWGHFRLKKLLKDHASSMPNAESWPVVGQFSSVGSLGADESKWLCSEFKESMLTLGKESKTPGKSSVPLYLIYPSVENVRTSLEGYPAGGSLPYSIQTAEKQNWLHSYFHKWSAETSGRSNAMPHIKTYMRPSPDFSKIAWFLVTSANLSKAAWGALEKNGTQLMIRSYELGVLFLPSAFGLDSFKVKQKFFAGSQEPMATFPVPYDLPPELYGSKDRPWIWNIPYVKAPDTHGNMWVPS
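Steps: enzyme plus compound, 15 min RT; add biotin/phosphotyrosine-FITC oligonucleotide (15 nM final), react 5 min; add donor/acceptor beads (10 ug/ml final), 10 min; read AlphaScreen. Tdp1 at 1 nM final.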
IL1B secr inh = blocks inflammasome-driven IL-1 beta release | THP-1 LPS/ATP IL-1B secretion, AlphaLISA, 16 h; stronger effect = lower value | 4.7% of 360,000 active | activity change, % at 57.5 µM; in the data active means activity change below about -50%; inconclusive means mostly about -30% to -49%; further: on the % scale 0 is the no-effect control and ±100 the full control effect
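Secreted IL-1B measured by AlphaLISA bead assay after 16 h compound exposure of THP-1 cells; compounds (final up to 57.5 uM) added 1 h before LPS (250 ng/mL) and ATP (1.25 mM) stimulation; lower signal means less secretion.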
DT40 TDP1 no CPT = qHTS for Inhibitors of human tyrosyl-DNA phosphodiesterase 1 (TDP1): qHTS in cells in absence of CPT | DT40 Tdp1-/- hTDP1 cells, no CPT, ATP luminescence, 48 h | Potency, µM (top dose mostly 46.2 µM), for inactives: top-dose activity change, negative = growth inhibition, hits mostly inhibitors | 15% of 420,000 active | AID 686978, 2013; further: potency means the concentration at half of the fitted maximal effect; on the % scale 0 is the no-effect control and ±100 the full control effect; nearly all actives have a fitted effect of over 55% in size
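Growth kinetics read by CellTiter-Glo luminescence after ≥48 hr at 37 °C. Cells: DT40 Tdp1-/- stably carrying human TDP1, 400 per well, compound exposure in the absence of CPT (DMSO vehicle).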
HepG2 viability = kills HepG2 cells in TGF-b inhibitor counter-screen. 0.76% of 410,000 active. HepG2 CAGA-GFP viability, ATP luminescence, 18 h. Potency, µM (titrated, usually from 46.1 µM), without a hit: at the highest dose activity change, negative = cytotoxicity, most hits filed as cytotoxic; further: potency means the concentration at half of the fitted maximal effect
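HepG2 CAGA-GFP cells (1000/well, DMEM with 1% FBS) received compound, then TGF-beta at 500 pg/mL final, and were incubated 18 hours at 37 degrees C. Viability was read by CellTiter-Glo luminescence. Media-only wells were set as complete cell-killing and DMSO as no toxicity.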
* = called active by the depositor; ? = inconclusive; . = no result shown; [ ] = remark or other dose. Unless noted, the call rests on the fitted dose curve; in most records, active means well fitted curve in the direction sought with a large enough effect; inconclusive means small, poorly fitted or top-dose-only effect, or another doubt; inactive means no such curve, though single readings can be large; an effect the other way counts as inactive or inconclusive.

SMILES	TGFb inhibitor	TDP1 cell CPT	TDP1 inh	IL1B secr inh	DT40 TDP1 no CPT	HepG2 viability
CCc1noc2nc(C)n(CC(=O)O)c(=O)c12	?	9.5%	1.3%	.	-1.0%	3.1%
CC(O)[C@H]1CN=C(N)N1CCCCC1CCCCC1 (stereo not given in full)	12.3%	9.2µM*	0.0%	?	8.2µM*	-9.3%
CCOc1ccc(NC(=O)CC2C(=O)N(c3ccc(F)cc3)C(=O)N2Cc2ccc(OC)c(OC)c2)cc1 (stereo not given)	?	-24.6%	-9.0%	.	?	-24.7%
O=c1cc(-c2ccccc2)[nH]c2cc(Cl)ccc12	-27.7%	0.461µM*	2.0%[234 µM]	42.8	0.731µM*	-12.1%
Cc1ccc(S(=O)(=O)Nc2ccc3c(c2)n(C)c(=O)n3C)cc1	0.0%	10.3µM*	0.2%	-3.0	?	-19.7%
Cc1nn(C(C)C(=O)NC2CCCCC2)c(=O)c2c1sc1ccccc12 (stereo not given)	-17.6%	?	11.4%	.	?	-17.5%
CC(C)Oc1ccc(CNC(=O)CN2C(=O)CCn3nc(-c4cn(C)c5ccccc45)cc32)cc1	?	?	6.5%	.	?	-25.8%
COc1cc(/C=C2/SC(=O)NC2=O)ccc1Oc1ccc([N+](=O)[O-])cc1[N+](=O)[O-]	?	?	-1.2%	?	?	-18.1%
Cc1cc(OCCn2c(CCNC(=O)C3CCCCC3)nc3ccccc32)ccc1Cl	-5.1%	?	0.0%	.	?	-10.3%
O=S(=O)(Nc1ccc(C(O)(C(F)(F)F)C(F)(F)F)cc1)c1ccc(Cl)c2nonc12	?	13µM*	.	-113.7*	14.6µM*	20µM*
O=c1c2cc(Br)cc(Br)c2oc2nc3n(c(=O)c12)CCCS3	.	.	-3.5%	.	.	.
CC1=C(C(=O)Nc2cccc(C(F)(F)F)c2)C2(CCN(C(C)C)CC2)OC1=O	-7.9%	-14.7%	-2.6%	.	-29.0%	-20.3%
O=C1N[C@H](Cc2ccccc2)COC(=O)[C@H](Cc2ccc(F)cc2)C/C=C\C[C@@H]1CC(=O)N(CCO)Cc1ccccc1	?	?	2.3%	?	16.4µM*	-10.2%
COc1ccccc1NC(=O)Cn1nc2c3cc(F)ccc3n(Cc3cccc(C)c3)cc-2c1=O	-8.5%	0.4%	8.5%	.	19.3%	0.4%
COc1cc(/C=C2\CC/C(=C\c3cc(OC)c(O)c(OC)c3)C2=O)cc(OC)c1O	?	6.51µM*	-2.8%	-103.1*	5.8µM*	-46.5%
CCCC(c1nnnn1C(C)(C)CC)N(CCCO)Cc1cc2cc(C)cc(C)c2[nH]c1=O (stereo not given)	?	?	2.6%	-11.9	?	18.7%
CCOC(=O)C1CCCN(S(=O)(=O)c2ccc3c(c2)CC(C)N3C(=O)C2CC2)C1 (stereo not given)	0.1%	18.4µM*	0.6%	-13.1	-18.9%	-1.3%
Cc1ccccc1CNC(=O)C(C)N(c1ccccc1)S(C)(=O)=O (stereo not given)	-0.1%	0.1%	.	.	0.3%	1.6%
CCOc1ccc(C(C(=O)NC2CCCCC2)N(CCOC)C(=O)c2snc(C(N)=O)c2N)cc1 (stereo not given)	0.0%	24.0%	.	8.1	-13.7%	-8.6%
COc1ccc(/C=N\NC(=O)c2ccccc2F)cc1COc1ccc(F)cc1	-10.7%	?	-0.1%	35.1	?	-13.4%
COc1ccc(-c2noc(N3CCC(C(=O)Nc4cc(OC)ccc4OC)CC3)n2)cc1	-14.8%	20.6µM*	.	-20.3	20.6µM*	-26.3%
CC(C)C[C@H]1CN([C@@H](CC(C)C)CN2CCC[C@H]2CN2C(=O)C(=O)NC[C@@H]2Cc2ccc(O)cc2)C(=O)C(=O)N1CC1CCCCC1	.	?	.	30.3	29.1µM*	.
COC(=O)c1cccc(C23CC4(C2)[C@H](CN(C)[C@@H]4c2ccccc2)C3c2ccc(Cl)nc2)c1 (stereo not given in full)	.	.	12.9%	.	.	.
CCOc1ccc(Br)cc1C1C(C(=O)OC)=C(N)Oc2cc(N(C)C)ccc21 (stereo not given)	?	5.17µM*	10.4%	30.4	?	-6.6%
CC(Oc1ccc2c(c1)c1ccnc3c4ccccc4c(=O)n2c13)C(=O)NCCN1CCOCC1 (stereo not given)	-0.5%	8.2µM*	.	-51.5*	7.31µM*	11.2µM*
SMILES	TGFb inhibitor	TDP1 cell CPT	TDP1 inh	IL1B secr inh	DT40 TDP1 no CPT	HepG2 viability
CCOC(=O)CCN1C(=O)[C@H]2[C@H]3[C@H](O)[C@H](O)C/C(=N/OCc4ccccc4)[C@@H]3CC[C@@H]2C1=O	.	.	5.8%[21 µM]	.	.	.
Cc1ccc(OCCn2cc(/C=C(\C#N)C(=O)NCC3CCCO3)c3ccccc32)cc1C (stereo not given)	4.2%	13µM*	2.7%	-5.6	7.31µM*	-8.0%
OC(CC(O)c1ccccc1)c1ccccc1 (stereo not given)	-0.1%	-2.1%	.	-1.8	0.9%	-4.4%
O=C(NCC1CCCO1)C1CC(c2ccc(Cl)c(Cl)c2)=NO1 (stereo not given)	-22.7%	18.4µM*	6.8%	10.3	?	-29.8%
CC(C)(C)c1ccc(CSc2nc(N)cc(=O)[nH]2)cc1	?	23.1µM*	.	-2.4	18.4µM*	-5.9%
C=CCn1c(Cc2ccc(OC(C)C)c(Cl)c2)nnc1SCC(N)=O	22.9%	5.7%	0.0%	6.8	-4.8%	5.0%
CC(=O)N1c2ccc(S(=O)(=O)N3CCC(C(=O)NC4CCCCC4)CC3)cc2CC1C (stereo not given)	-4.6%	-15.7%	-0.1%	69.7	10.1%	1.5%
CCOc1ccc(C(=O)Nc2ccc3nc(SCc4ccccc4)sc3c2)cc1	?	11.6µM*	-1.6%	.	8.2µM*	4.1%
CCCSc1nc2sc3c(c2c(=O)n1-c1ccccc1)CCC(C)C3 (stereo not given)	3.3%	-11.4%	.	.	-14.7%	-1.3%
Cc1ccc(S(=O)(=O)N(C)C)cc1NC(=O)C(C)N(C)CCOc1ccc(Cl)cc1 (stereo not given)	-15.7%	?	-9.7%[0.0935 µM]	-7.3	29.1µM*	-6.6%
Cc1ccc(S(=O)(=O)Nc2cccc(C(=O)NCC(c3ccccc3)N(C)C)c2)cc1F (stereo not given)	-26.6%	-14.7%	-3.5%	?	?	-14.8%
CC(=O)C1=C(c2ccc(F)cc2)N(C(C)=O)n2c(nnc2C2CCCCC2)S1	-2.6%	?	-7.8%	.	23.1µM*	0.1%
CC(C)(C)OC(=O)NCCCCCNC(=O)c1nc[nH]c1C(=O)NCCCCCNC(=O)OC(C)(C)C	?	11.6µM*	3.5%	19.5	10.3µM*	-52.4%
Cc1ccccc1-c1n[nH]nc1C1=CC(=O)CC(C)(C)C1	-9.9%	-1.5%	.	-4.4	-20.8%	-4.1%
Cc1sc2nc(CSc3ccccc3)nc(N3CCOCC3)c2c1C	-21.5%	?	1.1%	-13.5	?	-1.8%
COc1ccc(-c2csc(N(CCCN(C)C)C(=O)c3ccccc3C)n2)cc1	?	3.66µM*	.	-76.0*	4.61µM*	10µM*
O=C(CCCCCn1c(=O)[nH]c2ccccc2c1=O)NCc1cccc(Cl)c1	20.7%	-19.4%	1.5%	.	-24.6%	0.0%

Source: PubChem
